This is part of a sample that, as a whole, favours compounds with a hit. Of some 83,000 tested, about 20% had one in any assay.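 Single-dose data. Exposure time 48 hours. Values below 10 considered active.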 Unmarked numbers belong to inactive results. Calls of active or inactive are those of the source.

Test in all cases: NCI-60 one-dose screen, 48 h (100 = growth as untreated, 0 = no growth, -100 = all killed)
For one experiment, the system named is NCI-H23 lung. The settings on record: 10 µM unless noted.
The subject of the next experiment is NCI-H226 lung. The settings on record: 10 µM unless noted.
A further experiment has as its system NCI-H322M lung. The settings on record: 10 µM unless noted.
Another experiment relates to HOP-62 NSCLC. The settings on record: 10 µM unless noted.
In another experiment the test system is NCI-H460 lung. To be noted: 10 µM unless noted.
In the next experiment the test system is HOP-92 NSCLC. To be noted: 10 µM unless noted.
For another experiment, the system named is NCI-H522 lung. To be noted: 10 µM unless noted.
Another experiment concerns 786-0 renal. The settings on record: 10 µM unless noted.
The next experiment concerns COLO 205 colon. The settings on record: 10 µM unless noted.
The test system of another experiment is DU-145 prostate. To be noted: 10 µM unless noted.
The next experiment concerns MALME-3M melanoma. To be noted: 10 µM unless noted.
In the next experiment the test system is MDA-MB-231 breast. To be noted: 10 µM unless noted.
The test system of the next experiment is RXF 393 renal. To be noted: 10 µM unless noted.
The test system of the next experiment is SF-268 CNS. The settings on record: 10 µM unless noted.
Another experiment concerns SF-295 CNS. To be noted: 10 µM unless noted.
The subject of a further experiment is SF-539 CNS. To be noted: 10 µM unless noted.
For a further experiment, the system named is M14 melanoma. The settings on record: 10 µM unless noted.
The next experiment has as its system A549/ATCC NSCLC. The settings on record: 10 µM unless noted.
A further experiment relates to K-562 leukemia. The settings on record: 10 µM unless noted.
The next experiment has as its system UACC-257 melanoma. The settings on record: 10 µM.

On to `COc1ccc2c(C3=C(c4c[nH]c5ccccc45)C(=O)N(O)C3=O)coc2c1`, for which the growth with NCI-H23 lung was 93%; in the experiment on NCI-H226 lung it was 74.9%; in the experiment with NCI-H322M lung, 96.8%; in the experiment with HOP-62 NSCLC, 84.7%; with NCI-H460 lung, 90.3%; in the experiment on HOP-92 NSCLC, 96%. Besides, the growth is 68.4% in the experiment with NCI-H522 lung; 93.8% with 786-0 renal; 99.2% in the experiment on COLO 205 colon; 103% with DU-145 prostate; 94.8% with MALME-3M melanoma; 78.3% in the experiment on MDA-MB-231 breast. Moreover, the growth is 105% in the experiment on RXF 393 renal; 101% in the experiment on SF-268 CNS; 103% in the experiment on SF-295 CNS; 93.3% in the experiment with SF-539 CNS; 94.4% in the experiment on M14 melanoma.

For `N#Cc1c(NC(=O)c2ccccc2C(F)(F)F)sc2c1CCC(=O)C2`, the growth was 3.19% (active) in the experiment with NCI-H23 lung; 13.6% in the experiment on NCI-H226 lung; 95.5% with NCI-H322M lung; 33% in the experiment on HOP-62 NSCLC; 13.5% in the experiment with NCI-H460 lung; -36.7% (active) in the experiment on HOP-92 NSCLC. Also, the growth with A549/ATCC NSCLC was 75.4%; in the experiment with 786-0 renal it was 28.7%; in the experiment with COLO 205 colon, -18.2% (active); with DU-145 prostate, 33.8%; in the experiment with K-562 leukemia, 10.9%; with MALME-3M melanoma, -17.3% (active). Besides, the growth is 3.09% (active) with MDA-MB-231 breast; -23.8% (active) in the experiment on RXF 393 renal; 18.9% with SF-268 CNS; 11% in the experiment on SF-295 CNS; -28.9% (active) in the experiment with SF-539 CNS; -9.8% (active) with UACC-257 melanoma.

Turning to `C#CCOc1ccc(C(Nc2ccc(Cl)cc2)c2nnnn2C2CCCCC2)cc1` (centres undefined), the growth in the experiment with NCI-H23 lung was 91.7%; in the experiment on NCI-H226 lung it was 88.4%; in the experiment on NCI-H322M lung it was 93.6%; in the experiment with HOP-62 NSCLC it was 83.4%; in the experiment on NCI-H460 lung, 83.1%; with HOP-92 NSCLC it was 81.8%. The growth was 78.8% with A549/ATCC NSCLC; 92.5% in the experiment with 786-0 renal; 97.9% with COLO 205 colon; 93.8% with DU-145 prostate; 82.2% in the experiment on K-562 leukemia; 98.8% with MALME-3M melanoma. The growth with MDA-MB-231 breast was 76.9%; with RXF 393 renal, 87%; with SF-268 CNS, 80.2%; in the experiment on SF-295 CNS, 74.5%; in the experiment with SF-539 CNS, 98.6%; with UACC-257 melanoma, 86.2%. The growth with M14 melanoma is 99.4%.

Consider `O=C1c2c(O)cc(O)cc2O[C@@H](c2ccc(O)cc2)[C@@H]1c1c(O)cc(O)c2c(=O)cc(-c3ccc(O)c(O)c3)oc12`, for which the growth with NCI-H23 lung was 92%; with NCI-H226 lung it was 76.6%; in the experiment on NCI-H322M lung, 97%; in the experiment with HOP-62 NSCLC it was 96.3%; with NCI-H460 lung, 112%; in the experiment on HOP-92 NSCLC it was 104%. The growth with A549/ATCC NSCLC was 106%; in the experiment with 786-0 renal, 100%; in the experiment with COLO 205 colon, 114%; in the experiment on DU-145 prostate, 106%; in the experiment with K-562 leukemia it was 111%; in the experiment with MALME-3M melanoma, 90.7%. Moreover, the growth with MDA-MB-231 breast is 111%; in the experiment with RXF 393 renal, 112%; with SF-268 CNS, 101%; in the experiment with SF-295 CNS, 108%; with SF-539 CNS, 95.8%; with UACC-257 melanoma, 108%. The growth in the experiment on M14 melanoma was 94.8%.

As to `O=C(CN1C(=O)CSC1=O)Nc1ccc(C(=O)/C=C/c2cc3ccccc3nc2Cl)cc1`, the growth with NCI-H23 lung was 68.4%; with NCI-H226 lung, 89.1%; in the experiment with NCI-H322M lung it was 96.1%; with HOP-62 NSCLC, 97.5%; in the experiment on NCI-H460 lung, 85.7%; with HOP-92 NSCLC it was 94.4%. The growth with A549/ATCC NSCLC is 78.2%; in the experiment with 786-0 renal, 73.3%; with COLO 205 colon, 111%; in the experiment on DU-145 prostate, 90.3%; in the experiment with K-562 leukemia it was 37.2%; in the experiment with MALME-3M melanoma, 91.8%. Besides, the growth is 90.4% in the experiment on MDA-MB-231 breast; 17.6% with RXF 393 renal; 78.8% in the experiment with SF-268 CNS; 77% with SF-295 CNS; 79.1% in the experiment on SF-539 CNS; 75.3% in the experiment on UACC-257 melanoma. Besides, the growth with M14 melanoma is 83.7%.

Consider `Oc1ccc(CSc2nnc(-c3ccc(Br)cc3)o2)c2cccnc12`, for which the growth in the experiment with NCI-H23 lung was 38.3%; with NCI-H226 lung, 61.5%; in the experiment on NCI-H322M lung it was 35.7%; in the experiment with HOP-62 NSCLC, 21.9%; in the experiment on NCI-H460 lung, 10.8%; in the experiment on HOP-92 NSCLC it was 5.88% (active). The growth is 29.8% in the experiment on A549/ATCC NSCLC; 39.9% in the experiment with 786-0 renal; 100% in the experiment with COLO 205 colon; 40.2% in the experiment on DU-145 prostate; 15.2% with K-562 leukemia; 58.5% in the experiment on MALME-3M melanoma. Further, the growth in the experiment on MDA-MB-231 breast was 51.4%; in the experiment on RXF 393 renal, 60.9%; in the experiment with SF-268 CNS, 31.3%; in the experiment with SF-295 CNS, 11.3%; with SF-539 CNS, 28.4%; with UACC-257 melanoma, 29.7%. Also, the growth in the experiment with M14 melanoma was 31.5%.

`O=C(c1cccc(F)c1)n1ccc2cc(NC(=S)Nc3cccnc3)ccc21`: the growth in the experiment with NCI-H23 lung is 100%; with NCI-H226 lung it was 112%; in the experiment with NCI-H322M lung, 99%; in the experiment with HOP-62 NSCLC, 106%; in the experiment on NCI-H460 lung, 98.6%; in the experiment on HOP-92 NSCLC it was 123%. The growth was 98.7% with A549/ATCC NSCLC; 80.5% in the experiment with 786-0 renal; 115% with COLO 205 colon; 102% in the experiment with DU-145 prostate; 96% in the experiment on K-562 leukemia; 92.7% in the experiment with MALME-3M melanoma. In addition, the growth was 106% in the experiment on MDA-MB-231 breast; 108% in the experiment on RXF 393 renal; 95.7% with SF-268 CNS; 97.3% in the experiment on SF-295 CNS; 99.8% in the experiment with SF-539 CNS; 97.4% with UACC-257 melanoma.

The values are drawn from PubChem BioAssay (NCI).
